Compounds with a hit are over-represented: about 1.3% of the library has one in this group of screens.
Rpn11 block = blocks the human proteasome subunit Rpn11; human 26S proteasome, Ub4-pepOG fluorescence polarization; 20S core pre-blocked with epoxomicin; calls only at 20 µM; actives 0.59% (n = 360,000); AID 588493;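 active = inhibition at 20 µM, scaled to each plate's controls, above about 33%, limit read from the data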
Neddyl block = blocks human cullin neddylation; P61081+Q13564; actives 0.58% (n = 360,000); TR-FRET cullin neddylation, biochemical; inhibition, % at 25 µM; in the data active = inhibition above about 36%
Target sequence (P61081 whole entry, looked up): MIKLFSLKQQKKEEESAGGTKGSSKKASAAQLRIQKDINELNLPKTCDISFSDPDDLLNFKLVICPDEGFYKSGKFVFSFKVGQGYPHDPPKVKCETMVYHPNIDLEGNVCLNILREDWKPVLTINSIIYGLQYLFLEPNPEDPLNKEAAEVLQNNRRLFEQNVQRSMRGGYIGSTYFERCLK
Target sequence (Q13564 whole entry, looked up): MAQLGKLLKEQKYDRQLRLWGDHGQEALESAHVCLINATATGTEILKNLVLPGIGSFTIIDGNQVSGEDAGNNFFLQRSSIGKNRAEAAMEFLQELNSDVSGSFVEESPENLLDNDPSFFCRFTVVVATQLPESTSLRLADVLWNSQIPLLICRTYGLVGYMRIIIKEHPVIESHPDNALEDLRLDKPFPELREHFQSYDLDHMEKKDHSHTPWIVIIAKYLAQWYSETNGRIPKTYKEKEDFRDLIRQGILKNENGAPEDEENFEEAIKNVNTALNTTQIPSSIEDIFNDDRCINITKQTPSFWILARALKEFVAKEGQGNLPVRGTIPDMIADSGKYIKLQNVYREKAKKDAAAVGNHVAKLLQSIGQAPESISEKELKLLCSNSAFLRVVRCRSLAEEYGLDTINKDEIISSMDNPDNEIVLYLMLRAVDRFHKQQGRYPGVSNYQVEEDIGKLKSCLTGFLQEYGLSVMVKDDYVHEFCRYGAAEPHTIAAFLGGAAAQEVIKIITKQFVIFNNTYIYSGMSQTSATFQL
PKA-R2B act = activates the human PKA-R2B holoenzyme complex | P22694+P31323 | PKA-R2B holoenzyme dissociation, Cy5-IP20 fluorescence polarization; R2B truncated from residue 108, S112A mutant; 0% DMSO only, 100% 113 µM cGMP | activation, % at 11.4 µM | actives 0.079% (n = 340,000);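 active = activation above a cutoff set at the mean over all compounds plus 3 SD, cut at about 18% in these data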;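 note: higher means more holoenzyme dissociation and a rise in polarization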
PKA-R1A act = activates the PKA-R1A holoenzyme complex; activation, % at 11.4 µM; AID 504707; actives 0.083% (n = 340,000); PKA-R1A dissociation, Cy5-IP20 fluorescence polarization; scaled: DMSO 0%, 113 µM cGMP 100%;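 active = percent activation above the mean of all tested compounds plus 3 SD, cut at about 19% in these data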;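 note: higher means more PKAc released from R1A so a rise in polarization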
Rpn11 inh conf = Rpn11 inhibition confirmation, single concentration; shares compounds with Rpn11 block; purified human 26S proteasome, Ub4-pepOG fluorescence polarization; proteasome pretreated with epoxomicin; inhibition, % at 20 µM; actives 29% (n = 1,900); AID 602318
MMP-2 counter = counter-screen for RPN11 inhibitors: inhibition of human MMP-2 | inhibition, % at 20 µM | recombinant MMP-2, FRET peptide cleavage fluorescence | AID 602330 | shares compounds with Rpn11 block | actives 4% (n = 1,900);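 note: human MMP-2 activated beforehand with APMA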
Thrombin FP = thrombin (bovine) inhibition counter-screen | shares compounds with Rpn11 block | bovine thrombin cleavage of Ub4-pepOG, fluorescence polarization | inhibition, % at 20 µM | actives 13% (n = 1,900) | AID 602333;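 active = mean inhibition at least 40% at 20 µM, or signal 3 deviations below plate average, so some actives read negative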
Large screens that a line does not name were inactive (follow-up assays come after a bar, where shown). Cut-off read from the data, not from the text of the source, unless noted: active = inhibition above about 40%; inactive = the rest.

COc1ccc(CCN(C)C(=O)C2CCN(C(=O)Nc3ccccc3)CC2)cc1OC	none
Cc1ccc(C(c2nc3ccccc3[nH]2)n2c(-c3ccccc3)nc3ccccc32)cc1 (stereo not drawn)	none (not shown: Neddyl block, PKA-R2B act, PKA-R1A act)
O=C(Cn1ccc(NC(=O)OCc2ccccc2)nc1=O)NCc1ccc2c(c1)OCO2	none
O=C(Nc1ccc(Cl)cc1)Nc1ccccc1Sc1ncc([N+](=O)[O-])s1	Rpn11 block active | Rpn11 inh conf inactive | MMP-2 counter inactive | Thrombin FP inactive
O=c1[nH]c2ccccc2n2cnnc12	none (no result: PKA-R2B act, PKA-R1A act)
COc1cc(/C=C2/SC(=S)N(CC(=O)O)C2=O)ccc1OC(=O)c1ccco1	Rpn11 block active | Rpn11 inh conf inactive | MMP-2 counter inactive | Thrombin FP inactive
CCOc1ccc(-c2cncc3nccn23)cc1	none (not shown: Neddyl block, PKA-R2B act, PKA-R1A act)
Cn1c(N/N=C/c2ccccc2)nc2sc3c(c2c1=O)CCC3	Rpn11 block active | Rpn11 inh conf inactive | MMP-2 counter inactive | Thrombin FP inactive
CC(c1ccccc1)N1CC(C(=O)N2CCCC(C(N)=O)C2)CC1=O (stereo not drawn)	none
O=[N+]([O-])c1ccc(O)c(N=Cc2sc3ccccc3c2O)c1	Rpn11 block active | Rpn11 inh conf 42 | MMP-2 counter inactive | Thrombin FP inactive
O=C(CSc1nnnn1C1CC2C=CC1C2)Nc1ccc(C(=O)O)cc1 (stereo not drawn)	none
CCCCC(=O)OCC(=O)Nc1ccc(C)c(F)c1	none
COc1ccc(/C=C2/SC(=S)N(CCCC(=O)Nc3ccc(O)cc3)C2=O)cc1OC	Rpn11 block active | Rpn11 inh conf 60.7 | MMP-2 counter inactive | Thrombin FP 42.3
Cc1n[nH]c(=O)c2c(NC(=O)CSc3nncs3)oc(C)c12	none
Cc1ccc(N(Cc2ccccc2)C(=O)c2cc(S(=O)(=O)N3CCOCC3)ccc2F)cc1	Rpn11 block active | Rpn11 inh conf inactive | MMP-2 counter inactive | Thrombin FP inactive
Clc1cccc(Cc2c(-c3ccccc3)nc3c4ccccc4ccn23)c1	none (no result: PKA-R2B act, PKA-R1A act)
CC1=C(C(=O)N(C(C)C)C(C)C)CC(CC(=O)NCc2cccc3ccccc23)C(=O)N1CCC1=CCCCC1 (stereo not drawn)	none (no result: PKA-R2B act, PKA-R1A act)
Cc1ccc(/C=C2\SC(=S)N(CCCC(=O)NNC(=O)c3ccccc3O)C2=O)cc1	Rpn11 block active | Rpn11 inh conf 42.8 | MMP-2 counter inactive | Thrombin FP inactive
Cc1ccc(NC(=O)CSc2ncnc3ccccc23)cc1S(=O)(=O)N1CCCCCC1	Rpn11 block active | Rpn11 inh conf inactive | MMP-2 counter 50 | Thrombin FP inactive
CC(=O)Nc1ccc(C=NNc2ccc([N+](=O)[O-])cc2S(=O)(=O)Nc2ccccc2C(=O)O)cc1	none
COc1cc(S(=O)(=O)n2cnc3ccccc32)ccc1Br	none
O=C(O)CSc1ncnc2scc(-c3ccc(Br)cc3)c12	Rpn11 block active | Rpn11 inh conf inactive | MMP-2 counter inactive | Thrombin FP inactive
O=C(O)CCCN1C(=O)/C(=C\c2ccc(-c3nc4ccccc4s3)o2)SC1=S	Rpn11 block active | Rpn11 inh conf 70 | MMP-2 counter inactive | Thrombin FP inactive
COc1ccc(CCNC(=O)c2cc(C3CC3)nc3c2cnn3C(C)C)cc1OC	none
C[C@H](CO)N1C[C@H](C)[C@@H](CN(C)C(=O)Nc2cccc(F)c2)Oc2ncc(Br)cc2C1=O	Rpn11 block active | Rpn11 inh conf inactive | MMP-2 counter inactive | Thrombin FP inactive
Cc1cc(N2C(=O)C(O)=C(C(=O)c3cc4ccccc4o3)C2c2cccc(Br)c2)no1 (stereo not drawn)	none
COc1ccc(NC(=O)c2cccc3c(-c4cccnc4)coc23)cc1	Rpn11 block active (no result: PKA-R2B act, PKA-R1A act) | Rpn11 inh conf 42 | MMP-2 counter inactive | Thrombin FP inactive
O=C(NC1CCCCC1)NC1CC2CCCC(C1)N2C1CCCC1 (stereo not drawn)	Rpn11 block active | Rpn11 inh conf inactive | MMP-2 counter inactive | Thrombin FP inactive
CC1OC(C(C)(C)C)Cc2[nH][nH]c(=O)c21 (stereo not drawn)	none (no result: Rpn11 block, PKA-R2B act, PKA-R1A act)
O=C(N/N=C/c1ccccc1)c1ccc(CN2C(=O)c3cccc4cccc2c34)cc1	Rpn11 block active (not shown: Neddyl block) | Rpn11 inh conf 199 | MMP-2 counter inactive | Thrombin FP inactive
CCOC(=O)c1c(NC(=O)C(C)OC(=O)c2ccc(NC(=O)CC#N)cc2)sc2c1CCCC2 (stereo not drawn)	Rpn11 block active | Rpn11 inh conf inactive | MMP-2 counter inactive | Thrombin FP inactive
CN(C)c1ccc(/C=N/NC(=O)CNC(=O)/C=C/c2ccccc2)cc1	none
O=C(CCN1CCN(c2ccccc2)CC1)Nc1ccc(Cl)cc1	none
Cc1cc(C)c2c(CN(C)Cc3ccccc3)cc(=O)oc2c1	none (no result: PKA-R2B act, PKA-R1A act)
Fc1ccc(-c2nc3c4ccccc4ccn3c2Cc2cccc(Cl)c2)cc1	Rpn11 block active (no result: PKA-R2B act, PKA-R1A act) | Rpn11 inh conf 68 | MMP-2 counter inactive | Thrombin FP 74
COc1cccc2sc(Nc3nc4ccc(NC(C)=O)cc4s3)nc12	Rpn11 block active (not shown: Neddyl block) | Rpn11 inh conf inactive | MMP-2 counter inactive | Thrombin FP inactive
CC1CN(C(=O)COc2coc(CN3CCc4ccccc4C3)cc2=O)CC(C)O1 (stereo not drawn)	none
Cc1ccc(C(=O)COC(=O)c2cc(=O)[nH]c3ccccc23)cc1C	Rpn11 block active | Rpn11 inh conf 58.8 | MMP-2 counter inactive | Thrombin FP inactive
CC(C)(C)n1ncc2c(=O)n(Cc3cccc(Cl)c3)cnc21	none
Cc1ccc(C2CC(c3cccs3)=NN2S(=O)(=O)c2ccc(C)cc2)cc1 (stereo not drawn)	Rpn11 block active | Rpn11 inh conf 41.1 | MMP-2 counter inactive | Thrombin FP inactive
O=C(COC(=O)c1cccc(Br)c1)NCC1CCCO1 (stereo not drawn)	none
c1ccc(OCCn2c(-c3ccco3)nc3ccccc32)cc1	Rpn11 block active | Rpn11 inh conf inactive | MMP-2 counter inactive | Thrombin FP inactive
O=C(OCc1cc(=O)n2ccsc2n1)c1ccccc1O	none
Oc1[nH]c2ccccc2c1N=Nc1nc2ccccc2s1	Rpn11 block active | Rpn11 inh conf inactive | MMP-2 counter inactive | Thrombin FP inactive
COc1ccc(C2=NC(=O)NC2c2ccc(OC)cc2)cc1 (stereo not drawn)	Rpn11 block active | Rpn11 inh conf inactive | MMP-2 counter inactive | Thrombin FP inactive
Cc1ccccc1NC(=S)NCc1cccs1	Rpn11 block active | Rpn11 inh conf inactive | MMP-2 counter inactive | Thrombin FP inactive

Source: PubChem BioAssay
